Measured values published in PubChem BioAssay AID1259343 (VanderVen Lab, College of Veterinary Medicine, Cornell …, 2017).
Among all 6,200 compounds or so, about 2,900 (47%) were called active. Rule as the data show it: active = inhibition above about 50%; inactive = the rest. The set was probably picked from earlier hits. The list shows a part of the results.

Assay: Mycobacterium tuberculosis growth inhibition, primary screen (AID 1259343)
Details: inhibition: at 10 µM, active compounds read high; outcome: 10 uM

Compound	inhibition
O=S(=O)(Nc1ccc(F)cc1F)c1cccc(F)c1	-36.4% (inactive)
CCN=c1scc(-c2ccc(F)cc2)n1N=Cc1ccc2c(c1)OCCO2	4% (inactive)
COC(=O)c1ccc(N2CCN(Cc3nc(Cc4cccc(F)c4)no3)CC2)cc1	59.4% (active)
Cc1nc(-n2nc(-c3cccs3)cc2NC(=O)c2ccccc2F)[nH]c(=O)c1C	83.2% (active)
Cc1cc(=O)[nH]c(-n2nc(C3CC3)cc2NC(=O)c2cc(Cl)ccc2Cl)n1	-15.9% (inactive)
CCCC(=O)OCC(=O)Nc1ccc2ccccc2c1	33.2% (inactive)
Cc1ncsc1C(=O)Nc1scc(C2CCCCC2)c1C(N)=O	24.3% (inactive)
C/C(=C/C(=O)NCCc1ccccc1F)CCc1ccccc1	23.7% (inactive)
O=C(NCCC12CC3CC(CC(C3)C1)C2)C12CC3CC(CC(C3)C1)C2	-25.6% (inactive)
Cc1ccc(SCC(=O)N2CCN(Cc3ccccc3)C2=O)cc1	20.7% (inactive)
CC(NC(=O)C1Cc2ccccc2O1)c1ccc(Cl)s1 (configuration not stated)	4.06% (inactive)
O=S(=O)(Nc1ccc(OC(F)F)c(Cl)c1)c1ccc(Cl)s1	79.2% (active)
Cc1cc(C)c2ccc(O)cc2n1	83.4% (active)
O=C(Nc1n[nH]c(=S)s1)c1cccs1	103% (active)
Cc1ccc(Cn2ncc3c(N4CCN(CCOc5ccc(C)cc5)CC4)ncnc32)cc1	24.2% (inactive)
CCOc1ccc(Oc2ccc(NC(=O)c3ccc(C)s3)cc2)cc1	44.9% (inactive)
Cc1cc(=O)[nH]c(-n2nc(C)cc2NC(=O)c2cccc(C(F)(F)F)c2)n1	102% (active)
COc1ccc(OCCSC2=Nc3ccccc3C3CC=NN23)cc1 (configuration not stated)	45.9% (inactive)
O=C(CSC1CCCCC1)NC1CCCC1	-47.7% (inactive)
CCCCCNC(=O)C1CCN(C(=O)c2oc3ccc(Cl)cc3c2C)CC1	29.4% (inactive)
Cn1nc2c(c1NC(=O)c1ccc(Cc3ccccc3)cc1)CCC2	83.6% (active)
CCOC(=O)NCC(=O)N(Cc1ccc(C(F)(F)F)cc1)C1CC1	-10.5% (inactive)

Compound	inhibition
COc1ccc(-n2nnc3c(SCc4cccc(Cl)c4)ncnc32)cc1	-33.7% (inactive)
Cc1ccccc1Cn1nc(-c2ccccc2)ccc1=O	-7.28% (inactive)
c1ccc(-c2nnc(CSc3nnc(-c4ccccc4)o3)o2)cc1	101% (active)
COc1ccc(-c2cc(O)cc3sc(=O)oc23)cc1	69.8% (active)
OCc1ccc(Oc2ccc(Br)cc2)c(F)c1	94.1% (active)
COc1ccc(-c2csc(NC3CCCC3)n2)c(OC)c1	16.6% (inactive)
Cc1cc(NS(=O)(=O)c2cc(Cl)ccc2Cl)no1	43.7% (inactive)
C=CCNC(=S)NN=C1CCCCc2ccccc21	-17.9% (inactive)
NC(CC1CCCC1)c1ccc(Oc2ccccc2)cc1 (configuration not stated)	79.5% (active)
Fc1ccc(-c2cnn3c(NCc4cccc(Cl)c4)ccnc23)cc1Cl	57.7% (active)
CCc1csc(NC(=O)C2=NOC(c3ccccc3)C2)n1 (configuration not stated)	64% (active)
O=S(=O)(Nc1ccc(Br)cc1Cl)c1ccc(F)cc1	50.5% (active)
O=C(NCC1CC1)c1cc(-c2ccc(Br)cc2)n[nH]1	2.7% (inactive)
CC(NC(=O)c1cccs1)C12CC3CC(CC(C3)C1)C2 (configuration not stated)	67.3% (active)
Cc1ccc(COc2ccc3c(C4CC4)noc3n2)cc1F	94.2% (active)
O=C(CCCc1cccs1)N1CCN(c2ccccc2O)CC1	13% (inactive)
CNC(=O)C1Sc2nc3scc(-c4ccccc4)c3c(=O)n2N=C1C (configuration not stated)	41.4% (inactive)
Oc1ccc(Br)cc1C=Nn1cc(-c2ccccc2)[nH]c1=S	25.5% (inactive)
COCc1nc(N2CCNCC2)c2c3c(sc2n1)CCCC3	94.1% (active)
COc1c(F)c(F)c(C(=O)C2C(=O)C=C(c3c(F)c(F)c(OC)c(F)c3F)OC2=O)c(F)c1F (configuration not stated)	36.4% (inactive)
CCCCCCOc1ccc(C=C2SC(=O)NC2=O)cc1	84.7% (active)
Clc1ccc2c(Oc3ccc(Br)cc3)ccnc2c1	58% (active)

Compound	inhibition
CCC(CO)NC(=S)N=P(c1ccccc1)(N(CC)CC)N(CC)CC (configuration not stated)	81.6% (active)
O=c1c2sccc2nc(SCCc2ccccn2)n1-c1ccccc1	12.8% (inactive)
CCOc1coc(C(=O)NCCc2ccc(Cl)cc2)cc1=O	49.6% (inactive)
c1ccc(-c2nc3c(ccc4ccccc43)[nH]2)cc1	89.8% (active)
CN(Cc1cccc2cnccc12)S(=O)(=O)NCc1ccccc1	20.2% (inactive)
CCOc1ccc(NC(=O)c2nc(C)n(-c3ccc(Cl)cc3)n2)cc1	94.3% (active)
CC(=NNC(=S)NC(C)C)c1cccs1	104% (active)
FC(F)(F)c1nnc2n1Nc1nc3ccccc3nc1S2	100% (active)
CC1CN(C(=O)Nc2ccccc2C(F)(F)F)c2cccnc2N1 (configuration not stated)	24.7% (inactive)
O=c1[nH]nc(SCc2cc(Cl)ccc2Cl)c(=O)[nH]1	54.7% (active)
Cc1ccc(COc2ccc3c(C4CC4)noc3n2)cc1	46.7% (inactive)
NC(=O)CC1CCN(Cc2noc(Cc3ccc(Br)cc3)n2)CC1	24.6% (inactive)
Clc1cncc(Oc2ccc3c(C4CC4)noc3n2)c1	78.7% (active)
N#Cc1ccc(CON=Cc2ccccc2OC(F)F)cc1	52.2% (active)
Cc1nc(N)sc1N=Nc1cccc2ccccc12	4.08% (inactive)
CCOC(=O)Cn1c(=NC(=O)c2cc(C)no2)sc2cc(Cl)ccc21	-4.33% (inactive)
c1ccc(NC2CCCN(Cc3ccc4nsnc4c3)C2)cc1 (configuration not stated)	65.6% (active)
Cc1ccc(Cn2nnc3c(=S)nc[nH]c32)cc1	92.2% (active)
COc1ccc2cc(C(=O)C3CCCN(C(=O)CCC(=O)c4ccc(F)cc4)C3)ccc2c1 (configuration not stated)	87.2% (active)
O=C(c1ccc(Oc2ccccc2)cc1)C1CCCN(C(=O)c2cnsn2)C1 (configuration not stated)	64.4% (active)
COc1ccccc1C(=O)Nc1nnc(CC(C)C)s1	21.6% (inactive)
FC(F)(F)c1nc2n(n1)C(c1ccc(Cl)cc1)C1=C(N2)c2ccccc2OC1 (configuration not stated)	inactive

Compound	inhibition
CC(NC(=O)Nc1cccnc1N1CCCC1)c1ccn(C)c1 (configuration not stated)	-18.1% (inactive)
CC(C)c1ccc(NC(=O)CCN2CCN(CC3CCCO3)CC2)cc1 (configuration not stated)	83.5% (active)
CC(NCCC(c1ccccc1)c1ccccc1)c1ccccc1 (configuration not stated)	58.2% (active)
CC(OC(=O)c1ccco1)C(=O)Nc1ccc(OC(F)F)c(Cl)c1 (configuration not stated)	4.36% (inactive)
Cc1c(O)cccc1C(=O)NC1CC(=O)N(CC2CCCCC2)C1 (configuration not stated)	-18.6% (inactive)
CC(C)(C)c1ccc(COc2ccccc2C(N)=O)cc1	30.2% (inactive)
CCc1ccc(Nc2ncnc3c2nnn3C)cc1	69.2% (active)
CCCc1ncc(CN2CCCC(C(=O)Nc3ccc(-c4cccc(OC)c4)cc3)C2)cn1 (configuration not stated)	68.2% (active)
CCCCc1ccc(NC2=NC(C)(C)CS2)cc1	89.8% (active)
CS(=O)c1ccccc1C(=O)OCc1c(Cl)cccc1Cl (configuration not stated)	30.8% (inactive)
O=S(=O)(NCCCC1CCCCC1)N1CCCCCC1	26.3% (inactive)
O=C(OC(C(=O)Nc1cc(Cl)cc(Cl)c1)c1ccccc1)C1=COCCO1 (configuration not stated)	78.7% (active)
C=C(C)CN(C)C(=O)c1coc(COc2ccc3c(c2)OCO3)n1	26.6% (inactive)
COc1ccc(C2CC(=O)c3cc([N+](=O)[O-])ccc3O2)cc1 (configuration not stated)	96.6% (active)
COC(=O)C1CCN(C(=O)COc2ccc3ccccc3c2Br)CC1	-1.48% (inactive)
CCCc1cc(=O)[nH]c(-n2nc(C)cc2NC(=O)c2ccc(OC)c(OC)c2)n1	102% (active)
CCCOC(=NCCCN(C)C)NC(=O)c1ccc(Cl)c(Cl)c1	43.6% (inactive)
CC(=O)NCCC1CCN(c2nncc(-c3ccc(Cl)cc3)n2)CC1	38% (inactive)
Clc1ccc(Sc2ncccn2)cc1	2.73% (inactive)
COc1ccc(NC(=O)C(C)n2cccn2)cc1Cl (configuration not stated)	8.88% (inactive)
COc1cccc(OCCCOc2ccc([N+](=O)[O-])cc2)c1	27.9% (inactive)
CCCC(C)NC(=O)c1cc(Cl)c[nH]1 (configuration not stated)	10.3% (inactive)

Compound	inhibition
CC(NC(=O)c1cc(C2CC2)on1)c1cc(Cl)ccc1Cl (configuration not stated)	56.5% (active)
CC(=O)NCCC1CCCCN1C(=O)Nc1ccc(Oc2ccccc2)cc1 (configuration not stated)	83.9% (active)
Nc1nnc(SCC2CC2)s1	86.5% (active)
CCOc1ccc(OCCOc2ccc(Cl)cc2)cc1	93.8% (active)
Cc1ccc(-c2nnn(CC(=O)N3CCCCCC3)n2)cc1	15.3% (inactive)
Cc1ccc(F)cc1Oc1ccc2c(C3CC3)noc2n1	46.9% (inactive)
CCc1ccc(NC(=O)C(C)n2cc(C(F)(F)F)ccc2=O)cc1 (configuration not stated)	49.6% (inactive)
CN(CCCC(=O)Nc1ccc2[nH]c(=S)oc2c1)C(=O)OC(C)(C)C	73.7% (active)
Cc1cccc(N2CCN(C(C)C(=O)Nc3cc(C)on3)CC2)c1 (configuration not stated)	85.9% (active)
COc1ccc(C(N)=S)cc1	68.6% (active)
Cc1sc(NN=Cc2cccc(O)c2)nc1-c1ccccc1	94.2% (active)
Cc1cc(CNC(=O)CS(=O)(=O)Cc2cccc(Cl)c2)ccc1F	15.5% (inactive)
O=c1[nH]c(=S)[nH]c(O)c1N=Nc1ccc(F)cc1	104% (active)
Cc1cc(CN2CCN(c3c(Br)cnc4nc(-c5ccc(N6CCN(C)CC6)cc5)[nH]c34)CC2)no1	23.4% (inactive)
O=S(=O)(Nc1ccc(Br)cc1)c1ccc(Br)s1	96.8% (active)
CN1CCc2c(sc(NC(=O)c3ccco3)c2-c2nc3ccccc3s2)C1	inactive
Cc1ccc(NC(=O)c2ncoc2C(C)C)cc1Br	40.1% (inactive)
Cn1c(=NC(=O)c2ccc3ccccc3n2)sc2ccccc21	45.5% (inactive)
CCOc1ccc(-c2nc(CN3N=NC4C(=O)N(c5ccc(C)c(Cl)c5)C(=O)C43)c(C)o2)cc1 (configuration not stated)	20.2% (inactive)
